# High-throughput results (PubChem BioAssay)
# HCMV inh – inhibitors of human cytomegalovirus; HFF cells, HCMV-luciferase reporter, 72 h; stronger effect = lower value; activity change, negative = inhibition, % at 57.5 µM; 410,000 compounds, 4.5% hits; AID 1259415; in the data active = activity change below about -60%; inconclusive = no clear call, values can overlap the other calls; inactive = above about -39%; note: % is set by controls: 0 for no effect and ±100 for the full control effect
#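 Two compound doses tested in HFFs infected with HCMV-luciferase, MOI 1 PFU/cell, 72 h at 37C. Lysate luminescence read with OneGlo; data normalized against buffer-only and 10uM Salinomycin inhibitor controls.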
# Pf growth 48h – P. falciparum growth inhibition at 48 hours (one generation). P. falciparum luciferase growth in erythrocytes, 48 h. Potency, µM (top dose mostly 28.7 µM), for the others: top-dose activity change, negative = inhibition, actives largely listed as inhibitors. 310,000 compounds, 5.9% hits; note: potency is the fitted concentration of half-maximal effect; % is set by controls: 0 for no effect and ±100 for the full control effect
#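 Firefly luciferase activity from engineered P. falciparum reports growth; inhibitors lower the luminescent signal. Cultures contained 2% hematocrit erythrocytes at 0.1% final parasitemia.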
# CHX counter – counter-screen for Shiga toxin inhibitors: cycloheximide protein synthesis inhibition; cell reporter, cycloheximide protein synthesis inhibition counterscreen; max response, %; 300,000 compounds, 12% hits; AID 2314; in the data active = max response mostly above about 13%, no sharp cut-off; inactive = mostly below about 14%; note: read at 38.3 µM for the half of the compounds with a filed dose; 0% is about no effect
# Pf growth 96h – P. falciparum growth inhibition at 96 hours | Potency, µM (series often up to 28.7 µM), for inactives: top-dose activity change, negative = inhibition, usual class: inhibitors | AID 504834 | 320,000 compounds, 6.9% hits | P. falciparum luciferase reporter growth, 96 h; note: potency is the fitted concentration of half-maximal effect; % is set by controls: 0 for no effect and ±100 for the full control effect
#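 Two parasite generations (96 h, 37 C, 5% CO2) of compound exposure in infected erythrocytes (0.05% parasitemia, 2% hematocrit). Luciferase-reporter P. falciparum; decreased luminescence indicates inhibited growth, aimed at apicoplast-acting delayed death.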
# Shiga toxin inh – blocks Shiga toxin action in Vero cells; Vero cells, Shiga toxin protein synthesis inhibition reporter; inhibition, % at 38.7 µM; 290,000 compounds, 9.2% hits; in the data active = inhibition mostly above about 28%, no sharp cut-off; inactive = mostly below about 43%; note: 0% is about no effect
# HCV inh – HCV inhibition; Huh7.5.1 HCVcc-Cre infection, luciferase reporter, 44 h; Potency, µM (series often up to 41.8 µM), for the others: at the top dose activity change, negative = inhibition, usual class: inhibitors; 340,000 compounds, 3.4% hits; AID 651820; note: potency is the fitted concentration of half-maximal effect; % is set by controls: 0 for no effect and ±100 for the full control effect
#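 Cells seeded at 1,000/well and cultured 4 h, then compounds added followed by HCVcc-Cre virus (~0.5 moi). After 44 h further culture, luciferase substrate was added, plates held 15 min at room temperature, and luminescence read for 15 sec.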
# Active calls of the source: *; ? = inconclusive; · = not tested or not shown; [ ] = another dose, or the depositor's remark. This is a sample that favours compounds with a hit; in the whole collection about 21% have one here. Unless noted, calls come from the whole dose curve; as a rule, active = well fitted inhibition curve with a large enough effect; inconclusive = small, poorly fitted or top-dose-only effect, or another doubt; inactive = no such curve, though single readings can be large or run the other way.
SMILES,HCMV inh,Pf growth 48h,CHX counter,Pf growth 96h,Shiga toxin inh,HCV inh
COc1ccc(-c2noc(CCC(=O)Nc3cc(Cl)c(OC)cc3OC)n2)cc1,-38,·,41*,?,46*,4µM*
COc1ccc(NC(=O)CNc2cc(C)ccc2C)cc1S(=O)(=O)N1CCOCC1,6,?,·,15µM*,·,-17%
CCCN(C(=O)COC(=O)CCOc1ccccc1C)c1c(N)n(Cc2ccccc2)c(=O)[nH]c1=O,21,-10%,1,5%,15,2%
COC(=O)c1cn(C(=O)c2ccc(F)cc2)c2ccccc12,-1,-1%,-3,6%,-4,4%
CCCCn1c2ccc(C)cc2c2nnc(SCCN3CCCCC3)nc21,-35,13µM*,-1,?,3,?
CNC(=S)N1N=C(c2ccc(OC)cc2)CC1c1ccc(N(C)C)cc1 (stereo unspecified),8,-28%,14,0%,42,11µM*
COc1ccccc1CCNC(=O)Cc1c(C)c2c(cc(C)c3c(C)coc32)oc1=O,-16,·,·,·,·,·
CN1C2CCC1/C(=C\c1ccc(F)cc1)C(=O)/C2=C/c1ccc(F)cc1,-103*,0.83µM*,-5,-3%,-17,?
Cc1ccc(F)c(CNC(=O)C2(C)CCCN2C(=O)C(C)C)c1F (stereo unspecified),-10,·,·,·,·,·
Cc1ccc(O)c(C(=O)c2cnc3onc(-c4ccc(F)cc4)c3c2)c1,-12,3.3µM*,-1,2.3µM*,16,?
Clc1ccc(SCc2cn3ccsc3n2)cc1,58,-20%,51*,10µM*,70,-28%
Cc1ccc(/C=N/c2sc3c(c2C(N)=O)CCCC3)o1,18,278%,37*,?,60*,-17%
Nc1ccccc1N=c1ssnc1Cl,100,?,19,-59%,55*,?
O=C(NC1CCCC1)c1cnn2c(C(F)(F)F)cc(-c3ccco3)nc12,?,?,3,·,-26,·
O=C(N/N=C/c1ccccn1)c1cc(-c2ccccc2)nc2ccccc12,10,?,7,13µM*,26,11%
C=CCCC(=O)Nc1ccc(Br)cn1,-7,14%,28,4%,31,-19%
O=C(Nc1ccc2ccccc2n1)c1ccccc1Cl,52,194%,39*,392%,56*,?
COc1ccc(/C=N/Nc2nnc(-c3ccccc3)c(=O)[nH]2)cc1,-100*,20%,3,?,2,6%
COc1ccc(OC)c(CNC(=O)c2ccc(-c3nc(CSc4ccccc4)c(C)o3)cc2)c1,11,·,·,·,·,·
Cc1ccc(NC(=O)CSc2nccn2Cc2ccco2)cc1Cl,-37,·,·,·,·,·
CCN(C(=O)C(C)OC(=O)CCCNC(=O)c1ccc(Cl)cc1)c1ccccc1 (stereo unspecified),7,?,·,-6%,·,?
Cc1ccc(-c2csc3nc4c5ccccc5c(NCCCN(C)C)nn4c(=O)c23)cc1,-99*,?,-1,?,-2,3%
Cc1ccc(OCCOc2cccc(C=C3C(=O)NC(=O)NC3=O)c2)cc1,112,339%,62*,6%,93*,-2%
O=C(NC1CCCC1)C1C(c2ccc(C(F)(F)F)cc2)=Nc2ccccc2N1C(=O)c1cccc(C(F)(F)F)c1 (stereo unspecified),62,·,·,·,·,·
CN(C)C(=O)c1ccc(NC(=O)COc2ccc([N+](=O)[O-])cc2)cc1,-20,-5%,-1,?,-13,-8%
SMILES,HCMV inh,Pf growth 48h,CHX counter,Pf growth 96h,Shiga toxin inh,HCV inh
COc1ccc(CNC(=O)Cc2c(C)c3cc4c(C)coc4cc3oc2=O)cc1OC,-37,·,·,·,·,·
Cc1cc(SCC(=O)NCc2ccc(F)cc2)nc(=O)[nH]1,0,·,·,·,·,·
COc1ccc(OC)c2[nH]c(=O)c(CCNC(=O)c3ccc(Br)o3)cc12,-38,12µM*,-2,·,-12,?
COc1ccc(C2c3c(n(C)c4ccccc34)C(=O)N2CC(=O)Nc2c(C)cc(C)cc2C)cc1 (stereo unspecified),0,·,·,·,·,·
Cc1cc(C)c(S(=O)(=O)N2CCN(C(=O)CC(C)n3nc(C)nc3C)CC2)c(C)c1 (stereo unspecified),-74*,·,·,·,·,·
O=C(COc1ccc(S(=O)(=O)N2CCCC2)cc1)Nc1ccc2c(c1)OCCO2,-33,?,24*,58%,44*,-8%
O=C(CN1CCOCC1)NNC(=O)c1ccc(Cl)cc1,0,·,·,·,·,-9%
C[C@@H]1CN([C@@H](C)CO)C(=O)CCCn2nncc2CO[C@H]1CN(C)C(=O)Nc1ccc(N2CCN(C)CC2)cc1,-15,·,·,·,·,·
Cc1cccc(C)c1NC(=S)N/N=C/c1c(Cl)cccc1Cl,19,26%,-1,23%,9,19%
Cc1ccc(CNS(=O)(=O)c2cc3c(cc2C)NC(=O)CO3)cc1,12,?,-3,4.1µM*,-1,-3%
Clc1ccc(-c2nnc(-c3ccccc3Cl)o2)cc1,57,81%,46*,-23%,115*,-2%
Cc1ccc(OCCn2nnc3sc4c(c3c2=O)CCC(C)C4)cc1 (stereo unspecified),0,·,·,·,·,·
CC(C)CN(C(=O)CCCc1nc2ccccc2c(=O)[nH]1)c1c(N)n(Cc2ccccc2)c(=O)[nH]c1=O,-9,24%,·,-8%,·,1%
CC(=O)c1cn(CC(=O)Nc2ccccc2C)c2ccccc12,-68*,?,-3,186%,78,?
O=C(NCc1cccc(C(F)(F)F)c1)c1csc(COCCO)n1,10,·,·,·,·,·
NC(=O)c1ccc(NC(=O)Cc2cccs2)cc1,77,-13%,3,?,16,20%
CC(/C=C/c1ccccc1)=N/NC(=O)c1cc([N+](=O)[O-])cc([N+](=O)[O-])c1,69,?,-10,72%,-1,-28%
Cc1ccc(/C=C2\SC(=S)N(CCCC(=O)Nc3ccccn3)C2=O)cc1,-104*,?,-5,10µM*,-27,?
Cc1cccn2cc(CCNS(=O)(=O)c3cccc([N+](=O)[O-])c3)nc12,-10,?,-2,21%,-7,37%
Cc1cc(=O)n2[nH]c(C)c(-c3ccc(Cl)cc3)c2n1,?,?,1,-68%,2,?
CCn1cc(C(=O)OCC(=O)NCc2ccccc2Cl)c(=O)c2ccc(C)nc21,-102*,-15%,4,-18%,21,-13%
Cc1ccc(-n2ncc(C(=O)NCc3cccs3)c2C2CCN(C(=O)OC(C)(C)C)CC2)cc1,0,·,·,·,·,·
COCCn1c(-c2ccc(OC(F)(F)C(F)C(F)(F)F)cc2)nc2c1c(=O)[nH]c(=O)n2CC(C)C (stereo unspecified),-2,·,2,6.6µM*,-10,-27%
COc1ccccc1-c1noc(CCCC(=O)NC2CCCCC2)n1,15,-28%,-5,9%,5,24%
Cc1cc(C)cc(OCc2ccc(C(=O)O)o2)c1,16,11%,9.3*,26%,27,-7%
O=C(NC1CCN(S(=O)(=O)c2ccccc2)CC1)c1cccc(F)c1,10,23%,-2,?,-7,-2%
